High-throughput results deposited in PubChem BioAssay by National Center for Advancing Translational Sciences (NCATS).
Most compounds without a hit are left out; they make up all but 3% or so of the library.
Tau fibril FP = tau fibrillization inhibition (FP); P10636; K18 P301L tau heparin fibrillization, Alexa594 FP, 6 h; Potency, µM (top dose mostly 57.7 µM), hits mostly inhibitors; 0.39% of 280,000 active; also: nearly all actives have a fitted effect of over 55% in size
Target sequence (P10636 561-689 P618L limits assumed): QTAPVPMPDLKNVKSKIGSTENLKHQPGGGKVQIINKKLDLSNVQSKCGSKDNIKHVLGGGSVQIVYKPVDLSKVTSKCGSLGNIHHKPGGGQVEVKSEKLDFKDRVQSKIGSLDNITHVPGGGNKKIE
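Recombinant K18 P301L […], labeled with Alexa 594 at 0.24 uM over 15 uM unlabeled; heparin inducer 20 uM final; 37 C, 6 hr; FP endpoint.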
Tau ThT inhib = blocks human tau fibril formation measured by thioflavin T. P10636. recombinant tau K18 P301L, heparin-induced fibrillization, ThT fluorescence. Potency, µM (titrated, usually from 57.4 µM), hits mostly inhibitors. 2.1% of 270,000 active. AID 1460; also: nearly all actives have a fitted effect of over 55% in size
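Heparin-induced fibrillization of the P301L-mutant K18 repeat-domain fragment of human tau was followed by ThT binding in quantitative high-throughput format.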
Coupling enz = inhibits coupling enzyme system, counter-screen for aldolase hits | coupling enzyme system counterscreen, AmpLite Red fluorescence | activity change, negative = inhibition, % at 58.2 µM, hits read low | 0.67% of 290,000 active | AID 2472; in the data active = activity change below about -30%
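Activity here indicates interference with the coupling reaction, not aldolase inhibition. Compounds at 57.5 uM final met coupling enzymes for 10 min at RT; substrate and AmpLite Red detection followed, with a 525/598 nm fluorescence read after 20 min.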
JMJD2E inh = inhibitors of human JMJD2E histone demethylase; 1.6% of 230,000 active; B2RXH2; JMJD2E catalytic domain, FDH-coupled NADH fluorescence (FDH is formaldehyde dehydrogenase); Potency, µM (top dose mostly 57.1 µM), hits mostly inhibitors; active = well fitted inhibition curve with a large enough effect, not every such curve was filed as active; inconclusive = small, poorly fitted or top-dose-only effect, or another doubt; inactive = no such curve, though single readings can be large or run the other way; also: nearly all actives have a fitted effect of over 50% in size
Target sequence (B2RXH2 1-337 limits assumed): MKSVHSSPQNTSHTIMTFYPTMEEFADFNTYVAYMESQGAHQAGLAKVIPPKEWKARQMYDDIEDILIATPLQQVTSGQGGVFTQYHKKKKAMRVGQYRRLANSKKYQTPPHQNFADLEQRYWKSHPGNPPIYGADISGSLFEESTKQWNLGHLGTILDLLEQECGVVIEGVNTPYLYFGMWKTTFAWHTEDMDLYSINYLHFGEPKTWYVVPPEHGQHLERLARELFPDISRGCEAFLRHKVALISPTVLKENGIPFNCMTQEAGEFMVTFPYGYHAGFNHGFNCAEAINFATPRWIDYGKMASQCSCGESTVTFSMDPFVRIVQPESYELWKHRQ
Tau fluor counter = counter-screen for tau fibril formation inhibitors. tau K18 P301L Alexa594 fluorescence, heparin fibrillization. Potency, µM (top dose mostly 57.7 µM). 0.93% of 280,000 active; also: nearly all actives have a fitted effect of over 55% in size
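Human tau K18 P301L (15 uM unlabeled, 0.24 uM Alexa 594-labeled) in 100 mM sodium acetate pH 7 with 20 uM heparin, 6 hr at 37 C. ThT 30 uM added, 1 hr ambient; Alexa 594 FP and total fluorescence read at 555/632 nm.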
Hits are given with their value; n = inactive; u = inconclusive; x = no result given; ! = not confirmed by another sample; [ ] = another dose, or the depositor's remark. Unless noted, calls follow the shape of the dose curve; as a rule, active = well fitted curve in the direction sought with a large enough effect; inconclusive = small, poorly fitted or top-dose-only effect, or another doubt; inactive = no such curve, though single readings can be large; an effect the other way counts as inactive or inconclusive.

SMILES	Tau fibril FP	Tau ThT inhib	Coupling enz	JMJD2E inh	Tau fluor counter
COc1ccc(/C=C2\CCc3c2nc2ccccc2c3C(=O)O)cc1OC	n	u	n	u	n
COc1ccc(/C=C/C(=O)c2ccccc2O)cc1	n[11.6 µM]	u	n	n	n[11.6 µM]
Cc1cccc(CSc2cn(CC(=O)N3CCCC3)c3ccccc23)c1	n	u	x	x	n
Cc1ccc(NC(=O)Nc2cn(CC(C)C)c(=O)c3ccccc23)cc1N(C)C	u	u	x	x	25µM[quencher]
Cc1cc(O)c(C=O)c2c1C(=O)Oc1c(C)c(O)c3c(c1O2)C(O)OC3=O (configuration not stated)	u	7.94µM	n	u	u
Cc1ccccc1C(=O)n1nc(-c2ccco2)nc1NCc1cccs1	n	n	x	x	u
CCN1C(=O)[C@@H]2[C@H]3C(=CC[C@H]2C1=O)C(=O)[C@H]1OC1[C@H]3O (some centres not stated)	u	3.98µM	n	x	n[11.6 µM]
O=c1[nH]c(S)c(/C=C2\C=Nc3ccccc32)s1	u	1.4µM	n	n	u
COc1ccc2c(c1)O[C@@H](c1cccc(C(F)(F)F)c1)[C@H](OC(=O)NCCOc1ccccc1)C2=O	n	n	n	n	n
Cc1sc2ncnc(N/N=C/c3ccccc3O)c2c1C	u	u	n	25µM	u
CCSc1nnc2c(Cl)cc(Cl)cn12	n	n	n	n	n
CCOc1ccc(CCNC(=O)c2cn(CC)c3ccc(S(=O)(=O)N4CCCCCC4)cc3c2=O)cc1OCC	n	n	x	x	n
O=C(CCC(=O)N/N=C/c1ccc(Br)s1)NCc1ccccc1	n	n	n	n	n
COc1ccc(OC)c(N=C2C(=O)Nc3ccccc32)c1	n	u	n	n	n
CN1CCN(c2ccnc(-c3ccc(N(C)C)cc3)n2)CC1	x	x	n	x	x
COc1ccc2cc3c(N)c(C(=O)NCc4ccco4)sc3nc2c1	n	2.8µM	n	u	u
O=C(CCCn1c(SCC(=O)c2ccc(O)c(O)c2)nc2ccccc2c1=O)NCC1CCCO1 (configuration not stated)	n	u	n	8.91µM	n
Nc1c(C(=O)Nc2ccc(Br)cc2)sc2nc(-c3ccco3)ccc12	n	5µM	n	u	u
Cc1[nH]c2ccccc2c1/C=N/Nc1nc(Nc2ccccc2)nc(N2CCOCC2)n1	u	u	n	n	22µM[quencher]
COc1cc(-c2cc(OC)c3c(C)oc(C)c3c(=O)c2)ccc1OC(=O)c1cccc(Cl)c1	n	n	x	x	n
CSc1nsc(/C=C/Nc2ccc(F)cc2)c1C#N	n	u	n	u	n
COC(=O)C1=C(C(=O)OC)[C@@H]2N(C)c3ccc(OC)cc3[C@@]23C[C@@H](C(=O)OC)N(S(=O)(=O)c2ccc4c(c2)OCCN4C)C3=N1	n[11.6 µM]	n[11.5 µM]	n	n[11.4 µM]	n[11.6 µM]
CCC(C(=O)OCC(=O)Nc1ccc(C(N)=O)cc1)c1ccccc1 (configuration not stated)	n	n	n	n	n
O=C(CSc1nnc(-c2ccco2)c(-c2ccco2)n1)Nc1ccccc1	u	7.9µM	-30	16µM	u
CCOc1cc(/C=C(\C#N)c2[nH]nc(N)c2C#N)ccc1O	n	14.1µM	n	u	u
SMILES	Tau fibril FP	Tau ThT inhib	Coupling enz	JMJD2E inh	Tau fluor counter
O=c1[nH]n2c(=O)c3c([nH]c2c1N=Nc1cccc(Cl)c1)CCCC3	n	2.82µM	n	n	u
CCCn1c(O)c(N=Nc2ccc3ccccc3n2)c2ccccc21	n	12.6µM	n	n	n
C=CCCN(C(C)C(=O)OC)S(=O)(=O)c1ccccc1Br (configuration not stated)	x	x	n	x	x
CCOC(=O)c1sc(NC(=O)Nc2ccccc2)cc1C	u	u	n	n	14µM[quencher]
CC(C)C[C@H](NC(=O)[C@@H](N)Cc1ccccc1)C(=O)N[C@@H](Cc1ccccc1)C(=O)N[C@@H](CCC(N)=O)C(=O)N1CCC[C@H]1C(=O)N[C@@H](CCC(N)=O)C(=O)N[C@@H](CCCN=C(N)N)C(=O)N[C@@H](Cc1ccccc1)C(N)=O	x	x	n	x	x
COc1cc([N+](=O)[O-])cc(/C=N/NC(=O)Cn2nc(C)cc2C)c1O	n	u	n	7.1µM	n
CCC(=O)Nc1nc(CC(=O)Nc2ccccc2OC)cs1	n	n	n	n	n
Cc1nn(-c2ccccc2)c2c1C(c1ccc([N+](=O)[O-])cc1)C(C#N)=C(N)O2 (configuration not stated)	n	u	n	17.8µM	u
CCCCNc1cc(N2CCN(C3CCCCC3)CC2)c2noc3c2c1C(=O)c1ccccc1-3	n	16µM	x	x	u
Oc1ccc(NCc2ccccc2OCc2ccccc2F)cc1	22µM!	16µM	-52	5µM	7.9µM[quencher]
COc1ccc(C(=O)c2cc([N+](=O)[O-])ccc2N2CCCC2)cc1	n	u	n	n	u
Cc1cc(/C=C2/NC(=O)N(c3ccccc3)C2=O)c(C)n1C(C)C	n	u	n	22µM	n
Cc1ccc(N2C(=O)CCSC23C(=O)N(Cc2ccccc2)c2ccccc23)cc1F (configuration not stated)	n	u	x	x	n
CCOC(=O)Cc1csc(NC(=O)c2sc3nc4cc(C)ccc4cc3c2N)n1	n	2.51µM	n	n	u
COc1ccc(OCCSCc2nnc(NC(=O)Nc3ccc(Cl)cc3)s2)cc1	28µM	n	n	n	n
OCCN(CCO)c1ccc2ccccc2c1	n	n	n	u	n
CCCCCOc1ccc(/C=C/C(=O)Nc2sc(C(C)=O)c(C)c2C(=O)OCC)cc1OC	n	n	x	x	n
COCCCn1[nH]c2c3c(ccc2c1=O)C(=O)c1ccccc1C3=O	n	u	-49	n	u
COc1cc([N+](=O)[O-])cc(/C=N/NC(=O)Cn2nccc2C)c1O	n	x	n	13µM	n
Cc1ccc(CNC(=O)c2cnc(N3CCCCC3)c3ccccc23)cc1	n	n	x	x	n
CCCCCCCCCCCCC/C=C/[C@@H](O)[C@H](CO)NC(=O)CCCCC	x	x	n	x	x
CC#C[C@]1(O)CC[C@H]2C3CCC4=CC(=O)CCC4=C3[C@@H](c3ccc(N(C)C)cc3)C[C@@]21C (some centres not stated)	n	n	x	n	n
CCOc1ccc(CCNC(=O)c2ccc3[nH]c(C)c(C)c3c2)cc1	n	u	x	x	25.1µM[quencher]
Cc1cc(C)nc(NS(=O)(=O)c2ccc(NC(=O)Nc3ccccc3F)cc2)n1	n	n	n	n	n
